From PubChem BioAssay
Rab9 promoter act: activators of Rab9 promoter; Huh7 Rab9 promoter-luciferase reporter, luminescence, 24 h; Potency, µM (titrated, usually from 9.22 µM), without a hit: at the highest dose activation, negative = inhibition, usual class: activators; 320,000 compounds, 2.8% hits; AID 485297; note: % of control where 0% means no effect; nearly all actives have a fitted effect of over 60% in size
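Cells were plated at 1500 per well in reduced-serum medium with 10% FBS and left 2 h. Compound in DMSO was then added for 24 h at 37 °C. Reporter signal was read by luminescence after 10 min with luciferase detection reagent.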
ELG1 genotox: genotoxicity induction in ELG1-luciferase HEK293T cells. HEK293T ELG1-luciferase reporter, luminescence, 16 h. Potency, µM (top dose mostly 46 µM), for the others: top-dose activity change, positive = activation, hits mostly activators. 330,000 compounds, 1.3% hits. AID 504466; note: % of control where 0% means no effect; nearly all actives have a fitted effect of over 60% in size
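After overnight (16 hr) compound treatment at 37 °C, ELG1-luciferase HEK293T cells were lysed with ONE-Glo; luminescence quantified 30 min later at room temperature.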
NPC1 promoter act: NPC1 promoter activation | Huh7 NPC1 promoter luciferase reporter, 24 h | Potency, µM (series often up to 9.22 µM), for inactives: at the highest dose activation, actives largely listed as activators | 320,000 compounds, 2.4% hits; note: % of control where 0% means no effect; nearly all actives have a fitted effect of over 60% in size
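Compounds in DMSO were transferred onto Huh7 NPC1-luciferase reporter cells pre-incubated 2 h; after 24 h at 37 °C, Amplite reagent was dispensed and luminescence recorded 10 min later.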
p53 reactivation: mutant p53 re-activation in reporter cells. H1299 p53-A138V BP100-luciferase reporter, luminescence, 24 h. Potency, µM (highest dose often 92.2 µM), without a hit: top-dose activity change, positive = activation, actives largely listed as activators. 320,000 compounds, 0.063% hits; note: % of control where 0% means no effect; nearly all actives have a fitted effect of over 45% in size
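p53-null H1299 cells stably carrying temperature-sensitive p53-A138V and a BP100-luciferase reporter were pinned with compounds (4-point, 1:5 series) and held 24 hrs at 37 deg C. Luminescence was read 10 min after detection reagent.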
FLuc counter: counter-screen for miR-21 project: firefly luciferase inhibitors or activators; 360,000 compounds, 6.9% hits; AID 588342; purified FLuc, Km substrates, luminescence inhibition; Potency, µM (top dose mostly 57.5 µM), for inactives: at the highest dose activity change, negative = inhibition, actives largely listed as inhibitors;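 note: plate controls were vehicle for no effect and reference inhibitor for full effect; nearly all actives have a fitted effect of over 55% in size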
Target sequence (P08659 whole entry, looked up): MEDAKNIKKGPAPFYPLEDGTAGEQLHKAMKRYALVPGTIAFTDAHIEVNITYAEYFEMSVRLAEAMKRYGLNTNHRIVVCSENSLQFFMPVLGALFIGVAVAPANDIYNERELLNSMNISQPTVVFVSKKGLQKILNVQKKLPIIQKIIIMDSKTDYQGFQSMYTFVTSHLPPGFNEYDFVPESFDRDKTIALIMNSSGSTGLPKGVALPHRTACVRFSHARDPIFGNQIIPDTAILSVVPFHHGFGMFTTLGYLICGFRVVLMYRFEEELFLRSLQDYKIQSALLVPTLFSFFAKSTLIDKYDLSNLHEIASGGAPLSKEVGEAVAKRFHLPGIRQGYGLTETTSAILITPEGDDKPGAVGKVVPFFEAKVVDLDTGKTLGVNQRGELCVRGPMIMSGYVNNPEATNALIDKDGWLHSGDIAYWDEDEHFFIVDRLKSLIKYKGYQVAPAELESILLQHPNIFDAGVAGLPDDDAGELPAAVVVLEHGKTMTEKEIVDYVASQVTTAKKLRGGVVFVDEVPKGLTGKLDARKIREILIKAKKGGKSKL
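Purified P. pyralis luciferase (10nM final) with 10uM D-luciferin and 10uM ATP (Km levels) in 50mM Tris acetate pH 7.5, 10mM Mg acetate, 0.01% Tween-20, 0.05% BSA; qHTS 6-point titration, ~60 µM downward; luminescence read.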
SMN2 splice up: SMN2 splice variant enhancement | HEK293 SMN2-luciferase splicing reporter, luminescence, 30-36 h | Potency, µM (top dose mostly 46.1 µM), without a hit: at the highest dose activity change, positive = activation, hits mostly activators | 210,000 compounds, 2.8% hits | AID 1458; note: % of control where 0% means no effect; nearly all actives have a fitted effect of over 55% in size
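HEK293 cells carry an SMN2 minigene-luciferase reporter in which exon 7 inclusion puts luciferase in frame. Cells were seeded at 2000 cells/well, attached for 10-12 hours, then exposed to compounds for 30-36 hours at 37C before ONE-Glo luminescence.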
Numbers without * were called inactive; ? = inconclusive; / = no result given; [ ] = dose if it differs, or a comment. The list is not random: actives were taken first. Their share in the collection is about 7.3%. Calls come from the whole dose curve; as a rule, active = well fitted curve in the direction sought with a large enough effect; inconclusive = small, poorly fitted or top-dose-only effect, or another doubt; inactive = no such curve, though single readings can be large; an effect the other way counts as inactive or inconclusive. Potency is the fitted concentration of half-maximal effect.

SMILES	Rab9 promoter act	ELG1 genotox	NPC1 promoter act	p53 reactivation	FLuc counter	SMN2 splice up
C/C(=N\NC(=O)c1cc2ccccc2cc1O)c1ccc(C)o1	?	0%	27%	17%	9.5µM*	/
Clc1ccc(CSCc2ccc(Cl)cc2Cl)c(Cl)c1	/	/	/	/	/	-1%[9.22 µM]
Cc1ccc(S(=O)(=O)n2c(C)nc3ccccc32)cc1	3%	2%	-6%	1%	2%	/
COc1cccc(C(=O)NCCCn2ccnc2)c1	0%	2%	-1%	21%	-1%	3%
Cc1cc(OCC(=O)Nc2ccncc2)c(C)cc1Br	-3%	0%	1%	3%	?	14%
Cc1ccc(NC(=O)C2CCN(C(=O)c3cccs3)CC2)cc1	-2%	1%	-2%	4%	-1%	/
CN(C(=O)Nc1ccc(Cl)cc1Cl)C1CCCC1	4µM*	?	?	10%	19µM*	/
CS(=O)(=O)C1=NN2C(=N)/C(=C\c3ccc(OC(=O)c4ccco4)cc3)C(=O)N=C2S1	-1%	1%	1%	27%	?	/
COc1cc(C)nc(N2CCCC(C(=O)NC3CCC(C)CC3)C2)n1 (configuration not stated)	4µM*	?	3.2µM*	?	11µM*	?
COc1ccc(C(=O)N2CCN(C(=O)COc3ccc(Br)cc3)CC2)cc1OC	/	/	/	/	17µM*	5%
Cc1oc2c(c1C(=O)Nc1cccc(C(=O)O)c1)CCCC2	?	?	?	15%	19µM*	14%
COc1ccc(C(=O)NN/C(=N/S(=O)(=O)c2ccc(C)cc2)c2ccccc2)cc1	2.5µM*	?	2.8µM*	13%	5.4µM*	/
COc1cccc(NC(=O)c2ccc(C(=O)c3ccccc3)o2)c1	?	0%	?	1%	6.7µM*	20µM*
CCC(=O)OCn1nnc2ccccc2c1=O	-4%	3%	5%	0%	1%	-43%
COc1ccc(/C=N/NC(=O)c2nn(-c3ccccc3)c(=O)c3c(N)scc23)cc1	4%	0%	-3%	-6%	9.5µM*	5%
Nc1cccc(/C=C/c2ccncc2)c1	25%	12%	?	10%	17µM*	/
O=c1c2ccccc2oc2ccc(NCCCn3ccnc3)cc12	1.1µM*	?	1.4µM*	10%	1.7µM*	/
COCCSc1nnc(NC(=O)c2ccc([N+](=O)[O-])cc2)s1	10%	22%	1%	6%	?	22%
Cc1csc(NC(=O)c2cccs2)n1	?	?	?	?	?	11µM*
COc1ccc(-n2nc3cc(N)c(Br)cc3n2)cc1	?	18µM*	?	/	4.8µM*	/
Cc1cccc2c1NC(=O)/C2=C\C(=O)c1cccs1	0%	8%	0%	-13%	4.8µM*	-33%
CCOc1ccc(C(=O)Nc2nnc(SCC(=O)NCC3CCCO3)s2)cc1 (configuration not stated)	?	?	0.1µM*	21%	0.3µM*	/
O=C(CNC(=O)c1cccs1)c1ccc(Br)cc1	0.45µM*	?	0.79µM*	?	9.5µM*	/
Cc1ccc(-c2cn3nc(N4CCCC(C(=O)NCc5ccc(F)cc5)C4)sc3n2)cc1 (configuration not stated)	/	/	/	/	8.5µM*	/
O=C(Nc1ccc(NC(=O)c2cc3ccccc3o2)cc1)c1ccccc1	/	/	/	/	-1%	-15%
SMILES	Rab9 promoter act	ELG1 genotox	NPC1 promoter act	p53 reactivation	FLuc counter	SMN2 splice up
O=C(Nc1ccc([N+](=O)[O-])cn1)c1cccnc1	-6%	2%	0%	13%	-3%	/
CCc1ccc(OC(=O)c2sc3ncn(Cc4cccc(F)c4)c(=O)c3c2C)cc1	/	/	/	/	-9%	/
O=C(Nc1ccccc1NC(=O)c1ccco1)c1ccccc1	-4%	-2%	-2%	-2%	0%	/
COc1ccc2cc3cc(C(=O)N4CCN(c5cccc(Cl)c5)CC4)sc3nc2c1	/	/	/	/	5%	4%
CC(=O)c1c(C)nc(-c2cccc([N+](=O)[O-])c2)n1O	-3%	-2%	-6%	4%	-4%	-12%
Cc1ccccc1Nc1oc(-c2ccccc2)nc1CCc1ccccc1	/	/	/	/	/	-5%
Cc1cc(C(=O)Nc2nnc(-c3ccccc3)s2)no1	?	20%	26%	?	27µM*	-3%
Cc1ccc(C)c(CNC(=O)CCn2cccn2)c1	/	/	/	/	-2%	/
Cc1noc(C)c1C(=O)N1CCC2(CC1)CCN(C(c1ccccc1)c1ccccc1)CC2	/	/	/	/	/	-16%
O=C(Nc1ccc(C(=O)O)cc1)/C(=C\c1ccc([N+](=O)[O-])cc1)NC(=O)c1ccc(Br)cc1	1%	-2%	-1%	-2%	-11%	-2%
Cc1ccc(Cn2cccc(NC(=O)c3ccco3)c2=O)cc1	?	19%	28%	13%	15µM*	-6%
Cc1ccc(NC(=O)c2ccc(NC(=O)C3CCCCC3C(=O)O)cc2)cc1 (configuration not stated)	-1%	11%	-3%	24%	17µM*	/
NC(=O)c1sc2nc3c(cc2c1N)CCCCCC3	?	-1%	2.5µM*	0%	19µM*	/
CCOc1ccc2nc(SCC3CC3(Cl)Cl)[nH]c2c1 (configuration not stated)	3.2µM*	?	2.5µM*	?	7.6µM*	/
CC1CCCN(S(=O)(=O)c2cc3c4c(c2)CC(=O)N4CCC3)C1 (configuration not stated)	/	/	/	/	1%	/
COc1ccc(/C=C/C(=O)OCC(=O)Nc2ccc(Cl)c(S(=O)(=O)N(C)C)c2)cc1OC	-2%	9%	-5%	-6%	24µM*	-1%
Cc1ccc(C(=O)COC(=O)c2cc(Cl)nc3ccccc23)cc1C	-7%	0%	-6%	7%	15µM*	-6%
COc1cccc(CNC(=O)CN(c2ccc(C(C)C)cc2)S(=O)(=O)c2c(C)n[nH]c2C)c1	/	/	/	/	-2%	5%
Cc1ccc(C(=O)/C=C/c2ccc(-c3ccc(C)cc3)o2)cc1	2%	9%	1%	2%	-5%	25%[1.84 µM]
C/C(=N\Nc1ccc(C(=O)O)cc1)c1ccc(-n2ccnc2)cc1	4µM*	?	2.5µM*	1%	12µM*	20µM*
CCc1ccc(OCC(=O)N/N=C(\C)c2ccc(-n3ccnc3)cc2)cc1	18%	9%	15%	13%	1.3µM*	/
O=C(NCCN1C(=O)C2C3C=CC(C3)C2C1=O)Nc1ccccc1 (configuration not stated)	1%	12%	3%	3%	-6%	-13%
